Experimental data from the supplement of paper PMC10338343.
± gives the standard deviation.

These sequences were tested on MILI (PIWIL2) piRISC loaded with piRNA #1 (26 nt) (assay: pre-steady-state target cleavage rate (min^-1); guide: piRNA #1 5'p-UGAGGUAGUAGGUUGUAUAGUAUCCA; MIWI and MILI are mouse PIWI proteins and EfPiwi is from a freshwater sponge; tags in brackets are library labels; higher = faster piRNA-guided slicing of the target). Conditions: auxiliary factor: 500 nM mouse GTSF1.
Method in brief: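 A burst-and-steady-state fit was used to obtain the pre-steady-state cleavage rate. The input data were sequencing reads of uncleaved targets, normalised to depth and to weakly complementary targets, from a […] transcribed, DNA-blocked target RNA library mixed with 1 nM active affinity-purified piRISC holding one synthetic guide, with or without 500 nM GTSF1 partner protein, in HEPES–potassium acetate buffer at 33 °C for 0–8 or 0–960 min. Three trials were pooled and k3 was capped at 0.0001 min^-1.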
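Also: 1 nM active piRISC with 0.1 nM target library at 33 °C single turnover.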

Sequence	pre-steady-state target cleavage rate
GGAGACCUAUGAAUACAACCGUACUACCUCA	0.00389 ± 0.003
GGAGACCAUACAAUACAACCUUCUACCUCA	0.012 ± 0.0035
GGAGACCUUACUAUUCAACCUACUUCCUCA	0.0623 ± 0.013
GGAGACGAUACUUUUCAACCUACUACCUCA	0.171 ± 0.011
GGAGACCAUUCUAUACAACCUACAACCUCA	0.13 ± 0.013
GGAGACCUAUGAUAACAAGCUACUACCUGA	0.00722 ± 0.0035
GGAGACCUAUCUAUUCAACCUUCUACCUCA	0.0069 ± 0.0028
GGAGACCUAUCUUUACAACCUACUACGUCA	0.0265 ± 0.0062
GGAGACCUAUGAAUACAAGCUAGUACCUCA	0.0081 ± 0.0031
GGAGACCUAUGAUAUGUUCCUACGUACCUCA	< 0.0001
GGAGACCUUACUAUACAACCUACUACCUCU [g2:g22:cont:t1U]	0.177 ± 0.017
GGAGACCAUACUAUAGAACGUACUACCUCA	0.00933 ± 0.0017
GGAGACCUUACUAUACAACCUACUUACCUCA	0.158 ± 0.013
GGAGACCUAUGAUAUGUUGCUAGAUCCUCA	< 0.0001
GGAGACCUUAGUAUUCAACCUACUACCUCA	0.089 ± 0.011
GGAGACCUAAGUAUACAACGUACUACCUCA	0.0111 ± 0.0021
GGAGACCUAUCUAUACUACCUUCUACCUCA	0.00727 ± 0.003
GGAGACCAUACUAUACUAGCUACUACCUCA	0.182 ± 0.018
GGAGACCUAUGAUUACAUCCUACUUCCUCA	0.00764 ± 0.0027
GGAGACCUAUGAUAUGUUCCUUCUACCACA	< 0.0001

Sequence	pre-steady-state target cleavage rate
GGAGACCUAUCUAUACAACCUAACUACCUCA	0.00833 ± 0.0023
GGAGACCUAUCUAUACAACCUAGCUACCUCA	0.0218 ± 0.0062
GGAGACCUAUCUAUACAUCCUACUACGUCA	0.0773 ± 0.017
GGAGACCUUACUAUACUACCUACAACCUCA	0.13 ± 0.011
GGAGACCAUUCUAUUCAACCUACUACCUCA	0.102 ± 0.012
GGAGAGGAUAGAUUACAACCUACUACCUCA	0.0529 ± 0.0086
GGAGACCUAACUAACAACCUACUACCUCA	0.0182 ± 0.0067
GGAGACCUAUCUAAACAACCUACUACCUGA	0.0477 ± 0.013
GGAGACCUAUGAAUACAAGCUACAACCUCA	0.018 ± 0.0032
GGAGACCUAUCUAUACUACCUACUUCCUCA	0.0634 ± 0.01
GGAGACCAUACUAAACAAGCUACUACCUCA	0.236 ± 0.018
GGAGACCUAACUAUACAACCUACUUACCUCA	0.135 ± 0.021
GGAGAGGAUUCUAUACAUCCUACUACCUCA	0.263 ± 0.013
GGAGACCUAUGAUUUCAACCUACAACCUCA	0.00341 ± 0.0021
GGAGACCUAACAAUACAACCUACUACGUCA	0.023 ± 0.0089
GGAGACCUAUCUAUACUACCAACUACCUCA	0.00495 ± 0.0022
GGAGACCUAACUAUACUACCUACUACGUCA	0.0596 ± 0.018
GGAGACGAUACUAUACCACCUACUACCUCA	0.168 ± 0.015
GGAGACCAUACUUUACAACCUACUACGUCA	0.0972 ± 0.016
GGAGACCUUACUUAUCAACCUACUACCUCA	0.0518 ± 0.014
